Experimental data as given in PubChem BioAssay (EPA / NIEHS).
Calls of active or inactive are those of the source. Rule for the calls: active = hit-call score of the fitted dose curve at least 0.9, where 1 is the maximum; inactive = score below 0.9.

What follows are compounds tested on Heat shock 70 kDa protein 1 (HSPA1A), gene 3303 (assay: LTEA_HepaRG_HSPA1A: Life Technologies and Expression Analysis (LTEA) Assay for Heat shock 70 kDa protein 1 (HSPA1A) using HepaRG (AID 2283502)). Conditions: mRNA level, 48 h; actives raise or lower the signal.
Procedure: LTEA_HepaRG is a cell based, multiplexed-readout assay that uses HepaRG, a human liver cell line, with measurements taken at 48 hours after chemical dosing on a 96-well plate.LTEA_HepaRG_HSPA1A is one of 102 assay component(s) measured in the LTEA HepaRG cell culture assay. It is a marker of Oxidative Stress.Data from the assay component LTEA_HepaRG_HSPA1A was analyzed into 1 endpoint. This assay endpoint, LTEA_HepaRG_HSPA1A, was analyzed with bidirectional fitting relative to DMSO as the negative control and baseline of activity. Using a type of inducible reporter, measures of mRNA induction for gain or loss-of-signal activity can be used to understand regulation of transcription factor activity. To generalize the intended target to other relatable targets, this assay endpoint is annotated to the dna binding intended target family, where the subfamily is heat shock protein.
A total of 1060 chemcials from the ToxCast library were tested in eight-point concentration-response experiments. Cell culture and cytotoxicity assays were conducted at Thermo Fisher Scientific's Custom Services facility (Madison, WI). A single lot of human HepaRG cells (Thermo Fisher Scientific, Frederick, MD) was used for the cell culture experiments. 96-well format collagen type I coated plates of human HepaRG cells were prepared using established methods. Briefly, cryopreserved HepaRG cells were thawed, plated at a density of approximately 100,000 cells/well in HepaRG Thaw, Plate, and General Purpose media (HPRG770, Thermo Fisher Scientific), and incubated for 48 hours. 0.5% DMSO was selected as vehicle control to balance the requisite need of DMSO in HepaRG cultures to maintain differentiation (for example, baseline metabolism, proportions of hepatocytes vs. cholangiocytes), while enabling further hepatic receptor pathway activation (for example, PXR and CAR) in response to chemical exposure. 48 hours after plating, the culture medium was replaced with HepaRG Serum-Free Incudtion Media. Cells were exposed to each test chemical in duplicate and maintained in CO2 incubators for another 48 hours. Chemical plates were thawed to room temperature and 200x concentrations of treatment groups were prepared. 8-point conentration-reponse curves were made with the highest exposure at 100 uM, followed by half-log dilutions, all in 0.5% DMSO. Each test plate contained variouse controls, induction positive controls (1mM phenobarbital), cytotoxicity positive controls ([…] aflatoxin B1), vehicle controls (0.5% DMSO), and total lysis controls (0.5% DMSO). Cell morphology images were taken using an Essen IncuCyte FLR automated microscope, with six 96-well plates imaged in about 24 minutes. Images were captured and exported and JPEG files. Spent culture media was transfered to black-well plates for the LDH assay, and remaining media was sorted at -80 C for later use. Cells were treated with RLT buffer and frozen until shipped for gene expression analysis. Total RNA was isolated from the cell suspension in 75 uL of Buffer RLT (Qiagen, Germantown, MD 20874) by Quintiles/Expression Analysis (Durham, NC) using a custom isolation procedure. Total RNA from each plate well was transferred to a preamplification plate. Fluidigm's 96.96 Dynamic ArrayTM (Fluidigm, Amsterdam, the Netherlands) technology was used for gene expression analyses by quantitative reverse transcription polymerase chain reaction (qRT-PCR, performed by Quintiles/Expression Analysis, Durham, NC)89. Standard TaqManTM Assays (Applied Biosystems/ThermoFisher Scientific, Foster City, CA) were used to assess the expression of 93 genes selected based on their selectivity and sensitivity to important hepatic receptors known to be modulated by environmental chemicals; importance in human hepatocyte functionality; and hepatotoxicity. […]

SMILES	outcome	AC50
CCOc1nc(F)cc2nc(S(=O)(=O)Nc3c(Cl)cccc3Cl)nn12	inactive	–
O=P(O)(O)CCCl	inactive	–
Nc1c(Cl)c(Cl)nc(C(=O)O)c1Cl	inactive	–
CCNC(=O)NC(=O)C(C#N)=NOC	inactive	–
OC(c1ccc(Cl)cc1)(c1ccc(Cl)cc1)C(Cl)(Cl)Cl	–	89.3 µM (active)
N#Cc1c[nH]cc1-c1cccc2c1OC(F)(F)O2	inactive	–
Cc1ccc(N=CN(C)C=Nc2ccc(C)cc2C)c(C)c1	inactive	–
CCOc1nc(C(Cl)(Cl)Cl)ns1	inactive	–
Cc1cnc(C2=NC(C)(C(C)C)C(=O)N2)c(C(=O)O)c1 (stereo not given)	inactive	–
COCC(=O)N(c1c(C)cccc1C)C(C)C(=O)OC (stereo not given)	inactive	–
COc1ccc(-c2ccccc2)cc1NNC(=O)OC(C)C	inactive	–
CCC(C)n1c(=O)[nH]c(C)c(Br)c1=O (stereo not given)	inactive	–
O=C1C2CC=CCC2C(=O)N1SC(Cl)(Cl)Cl (stereo not given)	inactive	–
CCCN(CC)CC1COC2(CCC(C(C)(C)C)CC2)O1 (stereo not given)	inactive	–
CCOc1cc(C(C)(C)C)ccc1C1COC(c2c(F)cccc2F)=N1 (stereo not given)	inactive	–
COC(=O)N(C(=O)N1CO[C@@]2(C(=O)OC)Cc3cc(Cl)ccc3C2=N1)c1ccc(OC(F)(F)F)cc1	inactive	–
N#Cc1c(Cl)cccc1Cl	inactive	–
CC(C)(C)C(=O)C(Oc1ccc(Cl)cc1)n1cncn1 (stereo not given)	inactive	–
CCCCC(C#N)(Cn1cncn1)c1ccc(Cl)cc1 (stereo not given)	inactive	–
CC(C)N1C(=O)c2ccccc2NS1(=O)=O	inactive	–

SMILES	outcome	AC50
CCN(CC)c1nc(C)cc(OP(=S)(OC)OC)n1	inactive	–
CCCCC(O)(Cn1cncn1)c1ccc(Cl)cc1Cl (stereo not given)	–	18.8 µM (active)
CCNP(=S)(OC)O/C(C)=C/C(=O)OC(C)C (stereo not given)	inactive	–
CCCCOCN(C(=O)CCl)c1c(CC)cccc1CC	inactive	–
COCc1cnc(C2=NC(C)(C(C)C)C(=O)N2)c(C(=O)O)c1 (stereo not given)	inactive	–
CCCC(=NOCC)C1=C(O)CC(CC(C)SCC)CC1=O (stereo not given)	inactive	–
CS(=O)(=O)c1cc(C(F)(F)F)ccc1C(=O)c1cnoc1C1CC1	inactive	–
CCOP(=O)(OCC)Oc1nc(Cl)c(Cl)cc1Cl	inactive	–
Cc1nc(N(C)C)nc(OC(=O)N(C)C)c1C	inactive	–
COC(=O)NC(=S)Nc1ccccc1NC(=S)NC(=O)OC	inactive	–
CC1(C)CON(Cc2ccccc2Cl)C1=O	inactive	–
CCOP(=S)(OCC)Oc1nc(Cl)n(C(C)C)n1	inactive	–
CC1(C)C(C(=O)OC(C#N)c2cccc(Oc3ccccc3)c2)C1(C)C (stereo not given)	inactive	–
CN/C(=N\[N+](=O)[O-])NCc1cnc(Cl)s1	inactive	–
CC1(C)C(C=C(Cl)Cl)C1C(=O)OC(C#N)c1cccc(Oc2ccccc2)c1 (stereo not given)	inactive	–
Cn1c(-c2ccccc2)cc(-c2ccccc2)[n+]1C	–	40.2 µM (active)
N#CN=C1SCCN1Cc1ccc(Cl)nc1	inactive	–
CCOC(=O)C(C)OC(=O)c1cc(Oc2ccc(C(F)(F)F)cc2Cl)ccc1[N+](=O)[O-] (stereo not given)	inactive	–
CC1(C)CCC(=Cc2ccc(Cl)cc2)C1(O)Cn1cncn1 (stereo not given)	inactive	–
COc1cc(Cl)c(OC)cc1Cl	inactive	–
